In the library only some 3.4% were active in any assay of this set; here they are far more common.
GPR151 activ – activates the human receptor GPR151 | activation, % at 11.2 µM | PathHunter beta-arrestin GPR151 cells, luminescence | actives 1% (n = 650,000); in the data active means activation above about 4.9%;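 further: 0% = median of compound wells and 100% = cells with positive control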
MITF inh – inhibitors of human MITF. AlphaScreen MITF homodimerization, bead proximity signal. inhibition, % at 2.6 µM. AID 1259374. actives 0.91% (n = 650,000). O75030; in the data active means inhibition above about 50%;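 further: 0% = vehicle wells with protein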
FBW7 act – activators of human E3 ligase FBW7. Q969H0. AlphaScreen FBW7–phospho-cyclin E peptide binding, activator screen. normalized activity (activation), % at 26.1 µM. actives 0.13% (n = 650,000). AID 1259310; in the data active means normalized activity above about 1.9%;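 further: purified mutant Fbw7 with reduced substrate affinity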
Target sequence (Q969H0 whole entry, looked up): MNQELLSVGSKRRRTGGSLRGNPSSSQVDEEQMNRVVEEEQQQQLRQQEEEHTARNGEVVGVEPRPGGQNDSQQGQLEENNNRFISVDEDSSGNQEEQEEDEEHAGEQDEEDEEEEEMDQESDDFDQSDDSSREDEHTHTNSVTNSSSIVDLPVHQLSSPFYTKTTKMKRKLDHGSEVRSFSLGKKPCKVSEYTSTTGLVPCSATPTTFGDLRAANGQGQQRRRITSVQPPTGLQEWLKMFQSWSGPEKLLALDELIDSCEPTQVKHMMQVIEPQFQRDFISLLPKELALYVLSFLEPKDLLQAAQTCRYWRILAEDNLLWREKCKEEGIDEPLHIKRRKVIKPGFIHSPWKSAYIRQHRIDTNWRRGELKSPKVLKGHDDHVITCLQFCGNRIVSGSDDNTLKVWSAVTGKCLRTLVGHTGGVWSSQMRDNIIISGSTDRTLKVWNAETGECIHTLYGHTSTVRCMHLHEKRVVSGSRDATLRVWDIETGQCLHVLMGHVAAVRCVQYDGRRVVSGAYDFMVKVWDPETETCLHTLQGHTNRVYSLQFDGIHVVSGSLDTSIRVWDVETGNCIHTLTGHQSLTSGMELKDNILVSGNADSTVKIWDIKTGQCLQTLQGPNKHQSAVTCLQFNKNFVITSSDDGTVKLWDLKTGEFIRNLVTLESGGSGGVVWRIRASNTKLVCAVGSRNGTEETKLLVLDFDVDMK
TEAD-YAP block – TEAD-YAP interaction inhibition | HEK-TIYL cells, TEAD-Gal4/YAP UAS-luciferase luminescence | inhibition, % at 9.12 µM | actives 1.4% (n = 640,000); in the data active means inhibition above about 32%;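 further: 0% = median of test compound wells and 100% = reference inhibitor wells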
GPR151 conf act – confirmation of human GPR151 activators; shares compounds with GPR151 activ; GPR151 PathHunter beta-arrestin cells, luminescence, 90 min; % of EA-reagent control over plate median; activation, % at 11.2 µM; 6,700 tested, under 10 active; AID 1508609;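 active means mean percent activation across replicates above the confirmation screen cutoff of 4.91%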
GPR119 counter – activates human GPR119 in a GPR151 counter-screen. GPR119 PathHunter beta-arrestin cells, luminescence, 90 min; 0 = compound-well median, 100 = enzyme-acceptor control. activation, % at 11.2 µM. actives 0.3% (n = 6,700). shares compounds with GPR151 activ;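 active means mean percent activation in the counterscreen above 29.09%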;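 further: counterscreen on off-target GPR119 to flag nonselective hits from the GPR151 activator screen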
* marks the source's active call; other numbers are inactive results; / = no result shown; ! = not confirmed by another sample.

SMILES	GPR151 activ	MITF inh	FBW7 act	TEAD-YAP block	GPR151 conf act	GPR119 counter
O=C1N=C(N2CCCC2)S/C1=C/c1ccc(O)cc1	0	3	0	13	/	/
COc1ccc(-c2cn3nc(N4CCCC(C(=O)N5CCN(C)CC5)C4)sc3n2)cc1 (centres undefined)	2	2	0	9	/	/
O=C1C2C3C=CC(C3)C2C(=O)N1Nc1c(Cl)cc(Cl)cc1Cl (centres undefined)	6.6*	1	0	2	2	5
C=CCn1c(SCC(=O)Nc2cc(C(F)(F)F)ccc2Cl)nnc1-c1cccs1	-1	12	0	9	/	/
Cc1cccc(Oc2nc3ccccn3c(=O)c2/C=C(\C#N)C(=O)NC2CCCCC2)c1	-8	7	0	10	/	/
COc1ccc(/C=C/C(=O)Nc2cc([N+](=O)[O-])ccc2OC)cc1Br	5.4*	15	0	3	1	0
NC(=O)c1ccc(NC(=O)CSc2cn(CC(=O)N3CCCC3)c3ccccc23)cc1	-1	0	0	4	/	/
CCOC(=O)c1c(NC(=O)CC)sc2c1CCCC2	5.1*	-6	0	8	0	2
COc1ccc(C(=O)Oc2coc(CSc3nnc(NC(C)=O)s3)cc2=O)cc1	13*	-8	0	-3	1	6
O=C1NC(=O)c2cc(NC(=O)C3CC3)ccc21	5.2*	4	0	-2	0	5
COc1ccc(C(=O)Cn2c(-c3nnc(C(C)C)o3)cc3ccccc32)cc1	1	26	0	-11	/	/
CCC(C(=O)Nc1ccc(F)cc1)n1c2ccccc2c2nc(=O)cc(C)n21 (centres undefined)	5.3*	11	0	5	0	0
COC(=O)C1(C)NC(c2ccc(O)c(OC)c2)C2C(=O)N(C)C(=O)C21 (centres undefined)	-1	6	0	-5	/	/
O=C(Nn1c(=S)[nH]c2ccccc2c1=O)c1ccc(Br)cc1	-1	8	0	-4	/	/
CCOC(=O)/C(=C\c1ccco1)NC(=O)c1ccccc1I	12*	11	0	9	0	6
O=C(CN1C(=O)c2ccccc2C1=O)Nc1c(Cl)cccc1Cl	-1	-12	0	-2	/	/
CC1(C)NC(=O)N(CC(O)COc2ccc3ccccc3c2Br)C1=O (centres undefined)	3	-5	0	-13	/	/
N#CC1=C(N)Oc2c3c(c4ccccc4c2C1c1ccc(F)cc1)C(c1ccc(F)cc1)C(C#N)=C(N)O3 (centres undefined)	0	27	0	17	/	/
O=C(/C=C/c1ccc([N+](=O)[O-])cc1)Nc1ccccc1C(=O)Nc1cccc(C(=O)O)c1	4.9*	1	0	-6	1	18
CN1C(=O)/C(=C2\SC(=S)N(c3ccc(C(=O)O)cc3)C2=O)c2ccccc21	5.6*	21	0	7	1	16
Cc1ccc2c(c1)C(=O)CC(c1ccc3c(c1)OCCO3)O2 (centres undefined)	1	-1	0	-50	/	/
O=C(C1CCC(CNc2c(N3CCCC3)c(=O)c2=O)CC1)N1CCc2ccccc21 (centres undefined)	5.3*	11	0	-1	-1	-15
CC(=O)CSc1ncc(-c2ccc([N+](=O)[O-])cc2)[nH]1	-1	-1	0	-57	/	/
O=C(O)CCC/C=C/C[C@@H]1[C@@H](/C=C/[C@@H](O)COc2cccc(C(F)(F)F)c2)[C@H](O)C[C@@H]1O	5.1*	2	/	/	2	8
Cc1cccc(N(Cc2ccccc2F)S(C)(=O)=O)c1	0	7	1	1	/	/
SMILES	GPR151 activ	MITF inh	FBW7 act	TEAD-YAP block	GPR151 conf act	GPR119 counter
O=C(CSc1ccsc1[N+](=O)[O-])N1CCN(c2ccccn2)CC1	5.3*	-3	0	-3	-1	-2
O=C(COc1ccccc1Br)NN=C1CCCCC1	9.7*	14	0	-2	-1	-6
CC(C)(C)c1ccc(-c2n[nH]c(=S)n2-c2ccccc2)cc1	5.1*!	13	0	1	-1	-13
CC(C)c1ccc(N2CC(O)=C(c3nc4ccccc4[nH]3)C2=N)cc1	7.9*	10	0	-9	0	-2
O=C(Nc1ccccc1)c1cccc(N2CCCC2CO)n1 (centres undefined)	-1	11	0	-28	/	/
COCCNC(=O)c1cccc(OC2CCN(Cc3ccc4nonc4c3)CC2)c1	-1	-4	0	1	/	/
COc1ccc(C(C)=O)cc1CSc1nc2ccccc2c(=O)n1CCc1ccc(OC)c(OC)c1	6.9*	-9	0	-5	0	6
CCOc1cc(OCC)c(C=O)cc1Br	6.3*	5	0	0	-2	-10
CCOC(=O)c1sc(NC(=S)NC(=O)c2ccccc2F)nc1C	-1	-1	0	10	/	/
Cc1ccc(-n2nc3ccc(N)cc3n2)cc1Cl	-1	-5	0	-20	/	/
COc1ccc(Nc2nc(N3CCN(C)CC3)c3ccccc3n2)cc1	9.5*	4	0	2	1	-3
CN(C)/N=C/C=C1\CC/C(=C\c2cccs2)C1=O	0	-24	-1	-14	/	/
Nc1nc(N2CCOCC2)nc(N2CCOCC2)c1[N+](=O)[O-]	6.5*	-4	0	3	0	-9
COc1ccc(-c2nnc(SCC(=O)c3cc(C)n(CC4CCCO4)c3C)o2)cc1 (centres undefined)	4.9*	2	0	-7	1	6
COc1ccc(-c2nc3c(NC4CC4)ncnc3n2C(C)C)cc1	1	-3	0	-14	/	/
c1csc(-c2nnc(N3CCOCC3)c3ccccc23)c1	5.9*	5	0	6	0	2
CCOC(=O)c1ccc(NC(=O)CCC(=O)OCC(=O)c2ccc([N+](=O)[O-])cc2)cc1	7.4*	0	0	3	0	8
CN1CCN(c2ccc(NC(=O)c3ccc([N+](=O)[O-])o3)cc2)CC1	-1	-2	0	-46	/	/
COc1ccc(CC(=O)Nc2ncc3ccc(-c4cn[nH]c4)cc3c2C#N)cc1	-3	0	0	27	/	/
COc1cc(-c2cn[nH]c2)cc2c(=O)[nH]c(C(N)c3ccc(Cl)cc3)nc12 (centres undefined)	0	7	0	29	/	/
COCc1cc(CN2CCN3C(=O)[C@H](Cc4ccccc4)NC(=O)[C@H]3C2)ccc1OC	5.7*	4	0	7	0	5
CC(C)(C)c1nnc(Nc2cc(Cl)ccc2Cl)[nH]c1=O	5.7*	1	0	-6	1	5
N#CCCNc1cccc(C(F)(F)F)c1	-1	-10	0	-2	/	/
COc1ccc(OC)c(N/C(=N\c2nc(C)cc(C)n2)NC(=O)c2ccccc2)c1	0	-2	0	2	/	/
CCOC(=O)C(C(=O)NCc1ccccc1)C1CCCCC1 (centres undefined)	5.9*	-14	0	-4	-1	-1
C/C(=C/c1ccccc1)C(=O)Nc1ccc(S(N)(=O)=O)cc1	5.0*	-3	0	-44	0	-8

High-throughput results from PubChem BioAssay.
